Assay results reported in PubChem BioAssay (NCI).
Values joined by “and” are separate entries in the source; they are usually repeats but may differ in a detail not shown here. Equal entries are not always repeated. This is part of a sample that, as a whole, favours compounds with a hit. Of some 83,000 tested, about 20% had one in any assay.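 Each cell line was grown in a 96-well plate and treated with one concentration of compound for 48 hours. Values below 10 were considered active.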

Columns and labels:
Assay in all cases: NCI-60 one-dose screen, 48 h (100 = growth as untreated, 0 = no growth, -100 = all killed)
Conditions in all cases: 10 µM unless noted
[1] = system: NCI-H23 lung
[2] = system: NCI-H226 lung
[3] = system: NCI-H322M lung
[4] = system: HOP-62 NSCLC
[5] = system: NCI-H460 lung
[6] = system: HOP-92 NSCLC
[7] = system: NCI-H522 lung
[8] = system: A549/ATCC NSCLC
[9] = system: 786-0 renal
[10] = system: COLO 205 colon
[11] = system: DU-145 prostate
[12] = system: K-562 leukemia
[13] = system: MALME-3M melanoma
[14] = system: MDA-MB-231 breast
[15] = system: RXF 393 renal
[16] = system: SF-268 CNS
[17] = system: SF-295 CNS
[18] = system: SF-539 CNS
[19] = system: UACC-257 melanoma
[20] = system: M14 melanoma

Measured: growth

COc1cc(C2CC(c3ccc(F)cc3)=Nc3c(N)nc(N)nc3N2)ccc1Oc1nc(Nc2ccc(F)cc2)nc(N(C)C)n1 (stereo not given)
inactive: [1] 70% | [2] 85.8% | [3] 105% | [4] 86.3% | [5] 10.1% | [6] 36.8% | [7] 60.6% | [8] 58.5% | [9] 43.9% | [10] 56.2% | [11] 55.8% | [12] 15.5% | [13] 52.5% | [14] 44.2% | [15] 17.2% | [16] 63.4% | [17] 40.3% | [18] 69.6% | [19] 38.7% | [20] 56.6%

COC(=O)c1c(C(=O)OC)c2c3ccccc3c3ccccc3n2c1C(=O)C(C)(C)C
inactive: [1] 82.8% | [2] 85.7% | [3] 105% | [4] 118% | [5] 80.3% | [6] 55.7% | [7] 73.6% | [8] 101% | [9] 86.6% | [10] 80.1% | [11] 95.7% | [12] 47.1% | [13] 100% | [14] 73.5% | [15] 82.3% | [16] 89.3% | [17] 81.7% | [18] 83.3% | [19] 94.8% | [20] 74.3%

CCOC(=O)c1ccc(NC(=S)NC(=O)c2cccc(NC(=O)c3ccc(C)cc3)c2)cc1
inactive: [1] 66.8% | [2] 32.2% | [3] 74.7% | [4] 40.4% | [5] 75.9% | [6] 36.4% | [7] 50.6% | [8] 48.2% | [9] 81.2% | [10] 77.9% | [11] 105% | [12] 76.3% | [13] 71.9% | [14] 39.1% | [15] 66.9% | [16] 102% | [17] 90.9% | [18] 44.9% | [19] 78.6% | [20] 80.7%

NC1(c2ccc(-c3ccc4ncnc(NCc5ccccc5)c4c3)cn2)COC1
inactive: [1] 108% and 105% | [2] 103% and 111% | [3] 109% and 97% | [4] 118% and 112% | [5] 106% and 112% | [6] 112% and 120% | [7] 109% and 105% | [8] 111% and 109% | [9] 115% and 104% | [10] 112% and 126% | [11] 105% and 97.7% | [12] 114% and 100% | [13] 106% | [14] 105% and 106% | [15] 103% and 101% | [16] 111% and 113% | [17] 102% and 101% | [18] 101% and 104% | [19] 120% and 109% | [20] 134% and 114%
